# In article PMC5540273 (PLoS ONE, 2017):
# Like-named read-outs stand apart in the source and are kept apart here.
# Legend:
# MAP3K15 = details: concentration: 1 μM, replicates: in singlicate; n = 1
# MAP3K1 = details: concentration: 1 μM, replicates: in singlicate; n = 1
# MAP3K2 = details: concentration: 1 μM, replicates: in singlicate; n = 1
# MAP3K3 = details: concentration: 1 μM, replicates: in singlicate; n = 1
# MAP3K4 = details: concentration: 1 μM, replicates: in singlicate; n = 1
# MAP4K2 = details: concentration: 1 μM, replicates: in singlicate; n = 1
# MAP4K3 = details: concentration: 1 μM, replicates: in singlicate; n = 1
# MAP4K4 = details: concentration: 1 μM, replicates: in singlicate; n = 1
# MAP4K5 = details: concentration: 1 μM, replicates: in singlicate; n = 1
# MAPKAPK2 = details: n = 1
# MAPKAPK5 = details: concentration: 1 μM, replicates: in singlicate; n = 1
# MARK1 = details: concentration: 1 μM, replicates: in singlicate; n = 1
# MARK2 = details: n = 1
# MARK3 = details: n = 1
# MARK4 = details: n = 1
# MAST1 = details: concentration: 1 μM, replicates: in singlicate; n = 1
# MEK1 = test system: T1, MEK1; details: concentration: 1 μM, replicates: in singlicate; n = 1
# T1 construct: gene MAP2K1
# MEK2 = test system: T2, MEK2; details: concentration: 1 μM, replicates: in singlicate; n = 1
# T2 construct: gene MAP2K2
# MEK3 = test system: T3, MEK3; details: concentration: 1 μM, replicates: in singlicate; n = 1
# T3 construct: gene MAP2K3
# MEK4 = test system: T4, MEK4; details: concentration: 1 μM, replicates: in singlicate; n = 1
# T4 construct: gene MAP2K4
# [1] = concentration: 1 μM, replicates: in singlicate
# 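Note: KINOMEscan kinase panel screen.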
smiles,measurement,setting,value
CCn1c(-c2nonc2N)nc2c(C#CC(C)(C)O)ncc(OCCCCN)c21.O=C(O)C(F)(F)F.O=C(O)C(F)(F)F [GSK507274],%Inh,MAP3K15,3%
same,%Inh,MAP3K1,100%
same,%Inh,MAP3K2,90%
same,%Inh,MAP3K3,81%
same,%Inh,MAP3K4,53%
same,%Inh,MAP4K2,0%
same,%Inh,MAP4K3,0%
same,%Inh,MAP4K4,7%
same,%Inh,MAP4K5,35%
same,%Inh,MAPKAPK2; 1 µM,28%
same,%Inh,MAPKAPK5,0%
same,%Inh,MARK1,0%
same,%Inh,MARK2; 1 µM,68%
same,%Inh,MARK3; 1 µM,71%
same,%Inh,MARK4; 1 µM,0%
same,%Inh,MAST1,56%
same,%Inh,MEK1,0%
same,%Inh,MEK2,34%
same,%Inh,MEK3,0%
same,%Inh,MEK4,1%
COc1cc(Nc2nccc(-c3c(-c4cccc(NC(=O)c5c(F)cccc5F)c4)nn4ncccc34)n2)cc(OC)c1OC [GSK327238],%Inh,MAP3K15,0%
same,%Inh,MAP3K1,11%
same,%Inh,MAP3K2,95.4%
same,%Inh,MAP3K3,92.9%
same,%Inh,MAP3K4,88%
same,%Inh,MAP4K2,12%
same,%Inh,MAP4K3,83%
same,%Inh,MAP4K4,67%
same,%Inh,MAP4K5,98.8%
same,%Inh,MAPKAPK2; [1],7%
same,%Inh,MAPKAPK5,0%
same,%Inh,MARK1,53%
same,%Inh,MARK2; [1],18%
same,%Inh,MARK3; [1],30%
same,%Inh,MARK4; [1],56%
same,%Inh,MAST1,0%
same,%Inh,MEK1,98.5%
same,%Inh,MEK2,98.4%
same,%Inh,MEK3,12%
same,%Inh,MEK4,46%
CCn1c(-c2nonc2N)nc2c(C#CC(C)(C)O)nc(OC[C@H](N)c3ccccc3)cc21 [GSK943949],%Inh,MAP3K15,0%
same,%Inh,MAP3K1,0%
same,%Inh,MAP3K2,57%
same,%Inh,MAP3K3,55%
same,%Inh,MAP3K4,1%
same,%Inh,MAP4K2,19%
same,%Inh,MAP4K3,11%
same,%Inh,MAP4K4,8%
same,%Inh,MAP4K5,40%
same,%Inh,MAPKAPK2; [1],0%
same,%Inh,MAPKAPK5,7%
same,%Inh,MARK1,54%
same,%Inh,MARK2; [1],0%
same,%Inh,MARK3; [1],0%
same,%Inh,MARK4; [1],37%
same,%Inh,MAST1,4%
same,%Inh,MEK1,1%
same,%Inh,MEK2,0%
same,%Inh,MEK3,69%
same,%Inh,MEK4,15%
COc1ccc(Nc2nccc(N3CCC(NC(=O)Nc4cccc(OC)c4)C3)n2)cc1 (stereo not drawn) [GSK1379742],%Inh,MAP3K15,0%
same,%Inh,MAP3K1,0%
same,%Inh,MAP3K2,0%
same,%Inh,MAP3K3,0%
same,%Inh,MAP3K4,23%
same,%Inh,MAP4K2,0%
same,%Inh,MAP4K3,5%
same,%Inh,MAP4K4,0%
same,%Inh,MAP4K5,0%
same,%Inh,MAPKAPK2; [1],9%
same,%Inh,MAPKAPK5,0%
same,%Inh,MARK1,0%
same,%Inh,MARK2; [1],0%
same,%Inh,MARK3; [1],0%
same,%Inh,MARK4; [1],0%
same,%Inh,MAST1,23%
same,%Inh,MEK1,0%
same,%Inh,MEK2,0%
same,%Inh,MEK3,0%
same,%Inh,MEK4,24%
NCCCC(NC(=O)c1cc(Br)c(-c2ccnc3[nH]ccc23)s1)c1ccccc1.O=C(O)C(F)(F)F.O=C(O)C(F)(F)F (stereo not drawn) [GSK1287544],%Inh,MAP3K15,23%
same,%Inh,MAP3K1,9%
same,%Inh,MAP3K2,24%
same,%Inh,MAP3K3,0%
same,%Inh,MAP3K4,9%
same,%Inh,MAP4K2,31%
same,%Inh,MAP4K3,4%
same,%Inh,MAP4K4,17%
same,%Inh,MAP4K5,2%
same,%Inh,MAPKAPK2; [1],0%
same,%Inh,MAPKAPK5,0%
same,%Inh,MARK1,0%
same,%Inh,MARK2; [1],2%
same,%Inh,MARK3; [1],20%
same,%Inh,MARK4; [1],4%
same,%Inh,MAST1,0%
same,%Inh,MEK1,0%
same,%Inh,MEK2,0%
same,%Inh,MEK3,71%
same,%Inh,MEK4,50%
COc1cc(Nc2ncc3c(C)nc(-c4cc5ccccc5[nH]4)n3n2)cc(OC)c1OC [GW869516],%Inh,MAP3K15,0%
same,%Inh,MAP3K1,0%
same,%Inh,MAP3K2,0%
same,%Inh,MAP3K3,14%
same,%Inh,MAP3K4,52%
same,%Inh,MAP4K2,0%
same,%Inh,MAP4K3,0%
same,%Inh,MAP4K4,19%
same,%Inh,MAP4K5,11%
same,%Inh,MAPKAPK2; [1],0%
same,%Inh,MAPKAPK5,0%
same,%Inh,MARK1,16%
same,%Inh,MARK2; [1],11%
same,%Inh,MARK3; [1],3%
same,%Inh,MARK4; [1],22%
same,%Inh,MAST1,13%
same,%Inh,MEK1,0%
same,%Inh,MEK2,0%
same,%Inh,MEK3,0%
same,%Inh,MEK4,0%
Cn1cc(-c2ccc3c(c2)CCN3C(=O)Cc2cccc(Cl)c2)c2c(N)ncnc21 [GSK2606590],%Inh,MAP3K15,17%
same,%Inh,MAP3K1,11%
same,%Inh,MAP3K2,84%
same,%Inh,MAP3K3,56%
same,%Inh,MAP3K4,52%
same,%Inh,MAP4K2,8%
same,%Inh,MAP4K3,71%
same,%Inh,MAP4K4,0%
same,%Inh,MAP4K5,79%
same,%Inh,MAPKAPK2; [1],19%
same,%Inh,MAPKAPK5,0%
same,%Inh,MARK1,2%
same,%Inh,MARK2; [1],2%
same,%Inh,MARK3; [1],3%
same,%Inh,MARK4; [1],11%
same,%Inh,MAST1,0%
same,%Inh,MEK1,19%
same,%Inh,MEK2,0%
same,%Inh,MEK3,0%
same,%Inh,MEK4,33%
Cc1ccc(C)c(NC(=O)NC2CCN(c3ccnc(Nc4ccc(F)cc4)n3)C2)c1 (stereo not drawn) [GSK1379720],%Inh,MAP3K15,0%
same,%Inh,MAP3K1,0%
same,%Inh,MAP3K2,0%
same,%Inh,MAP3K3,0%
same,%Inh,MAP3K4,18%
same,%Inh,MAP4K2,0%
same,%Inh,MAP4K3,0%
same,%Inh,MAP4K4,0%
same,%Inh,MAP4K5,0%
same,%Inh,MAPKAPK2; [1],23%
same,%Inh,MAPKAPK5,0%
same,%Inh,MARK1,0%
same,%Inh,MARK2; [1],0%
same,%Inh,MARK3; [1],0%
same,%Inh,MARK4; [1],0%
same,%Inh,MAST1,35%
same,%Inh,MEK1,0%
same,%Inh,MEK2,0%
same,%Inh,MEK3,0%
same,%Inh,MEK4,4%
CNC(=O)c1ccccc1Nc1nc(Nc2ccc(N3CCOCC3)cc2)ncc1Cl.Cl [GSK1576028],%Inh,MAP3K15,36%
same,%Inh,MAP3K1,22%
same,%Inh,MAP3K2,99.5%
same,%Inh,MAP3K3,99.4%
same,%Inh,MAP3K4,90.1%
same,%Inh,MAP4K2,93.5%
same,%Inh,MAP4K3,98.9%
same,%Inh,MAP4K4,28%
same,%Inh,MAP4K5,81%
same,%Inh,MAPKAPK2; [1],0%
same,%Inh,MAPKAPK5,0%
same,%Inh,MARK1,95.2%
same,%Inh,MARK2; [1],92.6%
same,%Inh,MARK3; [1],95.5%
same,%Inh,MARK4; [1],96.8%
same,%Inh,MAST1,0%
same,%Inh,MEK1,88%
same,%Inh,MEK2,87%
same,%Inh,MEK3,87%
same,%Inh,MEK4,74%
